# In PubChem BioAssay:
# Several values for one entry are separate records, joined by “and”; a condition that tells them apart may be missing. Equal entries are not always repeated. Activity calls are given as the source filed them. Unless noted, no stated cut-off is given here; in the data, active means inhibition above about 80%; inactive means the rest.
# Key:
# [1] = growth inhibition of BT084 medulloblastoma cells, cell-based, ICGC_MB145, cisplatin and BGB IC40 combos (AID 1671461); conditions: drug combinations, stronger effect = higher value;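 further: cells exposed to drugs for 96 hours; 0% = vehicle DMSO and 100% = high DMSO full killing control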
# [2] = growth inhibition of RCMB18 medulloblastoma cells, cell-based, cisplatin and BGB IC40 combos (AID 1671462); conditions: stronger effect = higher value;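 further: cells exposed to compound for four days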
# [3] = growth inhibition of CRL1545 osteosarcoma cells, cell-based, cisplatin and BGB IC20 combos (AID 1671464); conditions: stronger effect = higher value;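 further: cells exposed to compound for 96 hours before readout; 0% = vehicle DMSO and 100% = high DMSO killing control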
# [4] = hESC survival regulators, cell-based (AID 493140; call rule not given here;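 further: cells exposed to compounds for four days before counting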); conditions: human embryonic stem cell survival screen; stronger effect = higher value
# [5] = liver-stage malaria parasite growth inhibition, primary screen, cell-based, HepG2, luciferase luminescence, HepG2 viability (AID 624349; in the data active means parasite load remaining mostly below about 12%, no sharp cut-off; inactive means mostly above about 10%;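 further: 100% = mean of DMSO negative control wells on the same plate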); conditions: P. berghei liver stage in HepG2, luciferase luminescence, concentration not given here; parasite load remaining: stronger effect = lower value; viability: measured here: HepG2 viability without parasites
# [6] = sensitizers of A549 cells to miR-34 induction, primary screen, imaging, A549 dox-inducible miR-34, nuclei and caspase counts (AID 1347080;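 active means compounds whose cell count with miR-34 switched on is under 0.7 times the count with it off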); conditions: A549 miR-34 inducible, Hoechst nuclei count, 48 h
# [7] = survival rescue of mitochondrial mutant cells in low glucose, primary screen, MELAS cybrids, Rieske KO mouse fibroblasts, CellTiter-Glo (AID 1508586;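 active means mean z-score across replicates of 1.96 or higher in either the MELAS or the Rieske mutant cell line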;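 further: z relative to plate mean and SD of compound and empty wells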)
# [8] = LFS_MB_P medulloblastoma growth inhibition, cell-based, chromothripsis tumors, cisplatin or BGB combos (AID 1671449); conditions: LFS_MB_P medulloblastoma cells;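 further: cells exposed for 96 hours; 0% = vehicle DMSO and 100% = killing by high DMSO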
# [9] = HDN33 neuroblastoma growth inhibition, cell-based, chromothripsis tumors, cisplatin or BGB combos (AID 1671450); conditions: HDN33 neuroblastoma cells, stronger effect = higher value;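 further: cells exposed to compound for four days; 0% = vehicle DMSO and 100% = cell killing by high DMSO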
# [10] = ICB984 medulloblastoma cell growth inhibition, synergistic combos for chromothripsis tumors, cisplatin or BGB combos (AID 1671451; call rule not given here;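 further: cells exposed for 96 hours before readout; 0% = vehicle DMSO and 100% = killing by high DMSO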); conditions: ICB984 medulloblastoma cells, drug combinations, stronger effect = higher value
# [11] = LFS_MB_1R medulloblastoma cell growth inhibition, synergistic combos for chromothripsis tumors, cisplatin or BGB combos (AID 1671452); conditions: LFS_MB_1R medulloblastoma cells, stronger effect = higher value;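 further: cells exposed for 96 hours before readout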
# [12] = HTB85 osteosarcoma cell growth inhibition, synergistic combos for chromothripsis tumors, BGB or cisplatin IC20 combos (AID 1671453); conditions: HTB85 osteosarcoma cells, drug combinations, stronger effect = higher value;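 further: cells exposed for 96 hours before readout; 0% = vehicle DMSO and 100% = high DMSO killing control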
# [13] = CRL2098 osteosarcoma cell growth inhibition, synergistic combos for chromothripsis tumors, BGB or cisplatin IC20 combos (AID 1671454); conditions: CRL2098 osteosarcoma cells, drug combinations, stronger effect = higher value;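 further: cells exposed for 96 h before readout; 0% = vehicle DMSO and 100% = killing by high DMSO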
# [14] = HD-MB03 medulloblastoma cell growth inhibition, synergistic combos for chromothripsis tumors, BGB or cisplatin IC20 combos (AID 1671455; in the data active means inhibition above about 83%;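 further: 0% = vehicle DMSO and 100% = high DMSO as cytotoxic control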); conditions: HD-MB03 medulloblastoma cells, stronger effect = higher value
# [15] = UWB1.289 ovarian carcinoma cell growth inhibition, synergistic combos for chromothripsis tumors, BGB or cisplatin combos (AID 1671456); conditions: UWB1.289 ovarian carcinoma cells, stronger effect = higher value;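 further: cells exposed to compound for four days; 0% = vehicle DMSO and 100% = killing by high DMSO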
# [16] = LFS_MB_2R medulloblastoma cell growth inhibition, synergistic combos for chromothripsis tumors, cisplatin combos (AID 1671457); conditions: LFS_MB_2R medulloblastoma cells, stronger effect = higher value;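 further: cells exposed to compound for four days before readout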
# [17] = MDA-MB-436 breast carcinoma cell growth inhibition, synergistic combos for chromothripsis tumors, BGB or cisplatin combos (AID 1671458; call rule not given here;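 further: cells exposed for 96 hours; 0% = vehicle DMSO and 100% = killing by high DMSO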); conditions: MDA-MB-436 breast carcinoma growth inhibition, drug combinations, stronger effect = higher value
# [18] = UWB1.289_BRCA1 ovarian cancer growth, cell-based, BGB or cisplatin combinations (AID 1671459); conditions: UWB1.289 BRCA1 ovarian carcinoma, drug combinations, stronger effect = higher value
# [19] = human astrocyte viability loss, single and combined drugs, cytotoxicity control for chromothriptic childhood tumor combination screen, cell-based, BGB or cisplatin IC20 combos (AID 1671460); conditions: Human astrocytes, drug combinations, stronger effect = higher value;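 further: cells exposed to compounds for 96 hours before viability readout; 0% = vehicle and 100% = killing control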
# [20] = cisplatin combination, at 0.5 µM
# [21] = measured here: BGB IC40 combination 0.05 uM, at 0.05 µM
# [22] = measured here: BGB IC40 combination, at 0.05 µM
# [23] = measured here: combination with cisplatin, at 0.5 µM
# [24] = measured here: with BGB IC20 combination, at 0.5 µM
# [25] = measured here: with cisplatin IC20 combination, at 0.5 µM
# [26] = stronger effect = lower value, cell number ratio, induced over uninduced
# [27] = measured here: relative caspase fold change +Dox/-Dox
# [28] = measured here: total cells with miR-34 induction, stronger effect = lower value
# [29] = measured here: total cells without miR-34 induction
# [30] = MELAS cybrid survival, CellTiter-Glo 48 h, stronger effect = higher value
# [31] = Rieske KO mouse fibroblast survival, CellTiter-Glo 72 h
# [32] = measured here: combination with BGB IC40, at 0.05 µM
# [33] = measured here: combination with cisplatin, at 5 µM
smiles,measurement,setting,value
CCCCN(Cc1ccc(C(=O)NO)cc1)C(=O)Nc1ccccc1,inhibition,[1]; [20],19.3% and 17.8%
same,inhibition,"[1]; cisplatin combination, at 5 µM",71.8% and 68.9%
same,inhibition,[1]; [21],-5.38% and 25.6%
same,inhibition,"[1]; single agent, at 5 µM",45.6% and 57.8%
same,inhibition,[2]; at 0.5 µM,12.4% (inactive) and 19.2% (inactive)
same,inhibition,"[2]; cisplatin combo, at 5 µM",43.7% and 48.5%
same,inhibition,[2]; [22],-4.7% and 0.072%
same,inhibition,[2]; [23],39% and 19%
same,inhibition,"[2]; single agent, at 5 µM",15.2% and 39.4%
same,inhibition,[3]; at 0.5 µM,-6.16% (inactive) and 6.99% (inactive)
same,inhibition,[3]; [24],-21.4% and 15.9%
same,inhibition,[3]; [25],1.44% and 0.349%
same,inhibition,"[3]; single agent, at 0.05 µM",-0.576% and -13%
same,inhibition,"[3]; single agent, at 5 µM",32.4% and 24.1%
Cc1cc(C(=O)NNCc2ccccc2)no1,survival,[4],3.33 (inactive)
same,parasite load remaining,[5],129% (inactive)
same,viability,[5],100%
same,fold change,[6]; [26],0.777 (inactive)
same,fold change,[6]; [27],1.27
same,cell count,[6]; [28],8090
same,cell count,[6]; [29],10400
same,z-score,[7]; [30],0.697 (inactive)
same,z-score,[7]; [31],0.109
c1ccc(CNc2ncnc3nc[nH]c23)cc1,survival,[4],39 (inactive)
same,parasite load remaining,[5],31% (inactive) and 123% (inactive)
same,viability,[5],49.8% and 87.6%
same,fold change,[6]; [26],1.05 (inactive)
same,fold change,[6]; [27],1.32
same,cell count,[6]; [28],8060
same,cell count,[6]; [29],7640
same,z-score,[7]; [30],2.23 (active)
same,z-score,[7]; [31],0.15
O=C(O)C(O)C(O)C(O)C(O)C(=O)O (stereo not drawn) (tested in a mixture with another compound),survival,[4],5.33 (inactive)
same,parasite load remaining,[5],114% (inactive)
same,viability,[5],71.7%
same,fold change,[6]; [26],0.895 (inactive)
same,fold change,[6]; [27],0.792
same,cell count,[6]; [28],8860
same,cell count,[6]; [29],9910
same,z-score,[7]; [30],-1.4 (inactive)
same,z-score,[7]; [31],-0.918
CC(C)(C)C(=O)OCOC(=O)[C@@H]1N2C(=O)[C@@H](N=CN3CCCCCC3)[C@H]2SC1(C)C,survival,[4],17.2 (inactive)
same,parasite load remaining,[5],86.3% (inactive)
same,viability,[5],108%
same,fold change,[6]; [26],0.956 (inactive)
same,fold change,[6]; [27],0.721
same,cell count,[6]; [28],9610
same,cell count,[6]; [29],10100
same,z-score,[7]; [30],0.579 (inactive)
same,z-score,[7]; [31],-0.414
CNCCC=C1c2ccccc2C=Cc2ccccc21,survival,[4],0.833 (inactive)
same,parasite load remaining,[5],45.3% (inactive) and 67.3% (inactive)
same,viability,[5],45.5% and 71.9%
same,fold change,[6]; [26],0.862 (inactive)
same,fold change,[6]; [27],1.27
same,cell count,[6]; [28],6810
same,cell count,[6]; [29],7910
same,z-score,[7]; [30],0.194 (inactive)
same,z-score,[7]; [31],0.365
O=C(O)c1cc2cccc([N+](=O)[O-])c2[nH]1,fold change,[6]; [26],0.946 (inactive)
same,fold change,[6]; [27],0.523
same,cell count,[6]; [28],8560
same,cell count,[6]; [29],9040
same,z-score,[7]; [30],-0.36 (inactive)
same,z-score,[7]; [31],0.315
same,inhibition,"[8]; at 0.5 µM, stronger effect = higher value",-23.9% (inactive)
same,inhibition,"[8]; measured here: combination with BGB IC20, at 0.005 µM",-6.46%
same,inhibition,"[8]; measured here: combination with BGB IC40, at 0.005 µM",-31.7%
same,inhibition,[8]; [32],-15.1%
same,inhibition,"[8]; measured here: combination with cisplatin, at 0.5 µM, stronger effect = higher value",-30%
same,inhibition,"[8]; measured here: combination with cisplatin, at 5 µM, stronger effect = higher value",-50.9%
same,inhibition,"[9]; BGB combo, at 5 µM",-9.55%
same,inhibition,[9]; at 0.5 µM,-19.2% (inactive)
same,inhibition,"[9]; cisplatin combo, at 5 µM",-1.64%
same,inhibition,[9]; [24],-22.3%
same,inhibition,[9]; [25],-18.1%
same,inhibition,"[9]; single agent, at 5 µM",-9.97%
same,inhibition,"[10]; BGB IC20 combo, at 0.005 µM",-35.7%
same,inhibition,"[10]; BGB IC40 combo, at 0.005 µM",-62.5%
same,inhibition,"[10]; BGB IC40 combo, at 0.05 µM",-61%
same,inhibition,[10]; at 0.5 µM,-39.2% (inactive)
same,inhibition,"[10]; cisplatin combo, at 0.05 µM",-67.4%
same,inhibition,"[10]; cisplatin combo, at 0.5 µM",-58.3%
same,inhibition,"[10]; cisplatin combo, at 5 µM",-47.8%
same,inhibition,"[10]; measured here: 5 uM single agent, at 5 µM",-25.3%
same,inhibition,[11]; at 0.5 µM,-25.3% (inactive)
same,inhibition,[11]; [32],-24.6%
same,inhibition,[11]; [23],-18.7%
same,inhibition,[11]; [33],-30.6%
same,inhibition,[12]; at 0.5 µM,-15.9% (inactive)
same,inhibition,"[12]; measured here: with BGB IC20, at 0.5 µM",-41.2%
same,inhibition,"[12]; measured here: with BGB IC20, at 5 µM",-22.3%
same,inhibition,"[12]; measured here: with cisplatin IC20, at 0.5 µM",-7.91%
same,inhibition,"[12]; measured here: with cisplatin IC20, at 5 µM",-2.59%
same,inhibition,"[12]; single agent, at 5 µM",-17.2%
same,inhibition,[13]; at 0.5 µM,-68.3% (inactive)
same,inhibition,"[13]; measured here: combination with BGB at IC20, at 0.5 µM",-23.9%
same,inhibition,"[13]; measured here: combination with cisplatin at IC20, at 0.5 µM",-78.8%
same,inhibition,[14]; at 0.5 µM,-5.12% (inactive)
same,inhibition,"[14]; measured here: combo with BGB at IC20, at 0.5 µM",-8.83%
same,inhibition,"[14]; measured here: combo with cisplatin at IC20, at 0.5 µM",1.4%
same,inhibition,[15]; at 0.5 µM,-15.9% (inactive)
same,inhibition,"[15]; measured here: inhibition with BGB combination, at 0.05 µM",-35.8%
same,inhibition,"[15]; measured here: inhibition with cisplatin combination, at 0.05 µM",40%
same,inhibition,[16]; at 0.5 µM,-32% (inactive)
same,inhibition,[16]; [23],-28.5%
same,inhibition,[16]; [33],-29.3%
same,inhibition,[17]; at 0.5 µM,-23.3% (inactive)
same,inhibition,"[17]; measured here: BGB combination, at 0.5 µM",-25%
same,inhibition,"[17]; measured here: BGB combination, at 5 µM",-42.9%
same,inhibition,"[17]; measured here: cisplatin combination, at 0.5 µM",-25.6%
same,inhibition,"[17]; measured here: cisplatin combination, at 5 µM",-40.6%
same,inhibition,"[18]; BGB combination, concentration series, at 5 µM",-18.8%
same,inhibition,[18]; at 0.5 µM,-21.8% (inactive)
same,inhibition,"[18]; cisplatin combination, concentration series, at 5 µM",-8.12%
same,inhibition,[19]; at 0.5 µM,-16% (inactive)
same,inhibition,"[19]; measured here: combo with BGB IC20, at 0.5 µM",-13.8%
same,inhibition,"[19]; measured here: combo with cisplatin IC20, at 0.5 µM",-5.7%
same,inhibition,[1]; at 0.5 µM,-15.5% (inactive)
same,inhibition,[1]; [20],-11.3%
same,inhibition,"[1]; cisplatin combination, at 5 µM",-2.07%
same,inhibition,[1]; [21],-9.88%
same,inhibition,"[1]; single agent, at 5 µM",-23.7%
same,inhibition,[2]; at 0.5 µM,-11.6% (inactive)
same,inhibition,"[2]; cisplatin combo, at 5 µM",27.1%
same,inhibition,[2]; [22],-14.6%
same,inhibition,[2]; [23],5.09%
same,inhibition,"[2]; single agent, at 5 µM",-41.3%
same,inhibition,[3]; at 0.5 µM,-22.4% (inactive)
same,inhibition,[3]; [24],-10%
same,inhibition,[3]; [25],-28.5%
same,inhibition,"[3]; single agent, at 0.05 µM",22.7%
same,inhibition,"[3]; single agent, at 5 µM",-25.9%
